Screening results as filed in PubChem BioAssay.
G9a inh: qHTS Assay for Inhibitors of Histone Lysine Methyltransferase G9a | hit rate 8.8% among 350,000 | Histone-lysine N-methyltransferase EHMT2 (Homo sapiens), Q96KQ7 | G9a H3K9 monomethylation, AlphaScreen, 2 h | AID 504332, 2011 | Potency, µM (doses to about 102 µM), actives largely listed as inhibitors; note: nearly all actives have a fitted effect of over 75% in size
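Enzyme 20 nM + cpd, 15 min RT; add b-H3K9 pep 500 nM / SAM 20 uM; 2 h RT; anti-H3K9me1 Ab 0.5 ug/mL + SA donor / anti-rabbit acceptor beads 20 ug/mL each, 10 min; AlphaScreen read.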
BAZ2B block: qHTS Assay for Inhibitors of BAZ2B. Bromodomain adjacent to zinc finger domain protein 2B (Homo sapiens), Q9UIF8. AlphaScreen BAZ2B-H3K14Ac peptide displacement. Potency, µM (highest dose often 114 µM), usual class: inhibitors. hit rate 4.4% among 360,000. AID 504333, 2011; note: nearly all actives have a fitted effect of over 60% in size
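Protein-peptide AlphaScreen: BAZ2B 50 nM, b-H3K14Ac 50 nM, 1x PBS pH 7.4 + 0.01% Tween-20. Preincubation 30 min RT; cpd 30 min RT (top 110 uM); beads 20 min RT, light-protected.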
HP1b binding inh: HTS for Inhibitors of HP1-beta Chromodomain Interactions with Methylated Histone Tails; Chromobox protein homolog 1 (Homo sapiens), P83916; AlphaScreen HP1-beta / biotin-H3K9me3 peptide binding; Potency, µM (series often up to 114 µM), usual class: inhibitors; hit rate 0.56% among 390,000; AID 540317, 2011; note: nearly all actives have a fitted effect of over 70% in size
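AlphaScreen: HP1-beta (50 nM) preformed 30 min with biotin-H3(1-18)K9me3 peptide (50 nM) in PBS pH 7.4, 0.01% Tween-20. Compound added for 30 min at RT, then streptavidin donor/nickel chelate acceptor beads (10 ug/mL) for 30 min.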
JMJD2A Tudor inh: qHTS Assay for Inhibitors of JMJD2A-Tudor Domain. Lysine-specific demethylase 4A (Homo sapiens), O75164. AlphaScreen JMJD2A-Tudor / H3K4me3 peptide binding. Potency, µM (doses to about 114 µM), usual class: inhibitors. hit rate 4.4% among 390,000. AID 504339, 2011; note: nearly all actives have a fitted effect of over 50% in size
TDP1 inh: qHTS Assay for Inhibitors of Tyrosyl-DNA Phosphodiesterase (TDP1); Tyrosyl-DNA phosphodiesterase 1 (Homo sapiens), Q9NUW8; recombinant TDP1, AlphaScreen DNA substrate cleavage; Potency, µM (series often up to 130 µM), most hits filed as inhibitors; hit rate 0.28% among 350,000; AID 485290, 2010; note: nearly all actives have a fitted effect of over 40% in size
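Recombinant E. coli-expressed Tdp1 (1 nM) preincubated with compound 15 min at RT, then 5'-biotin/3'-phosphotyrosine-FITC DNA substrate (15 nM) added for 5 min. AlphaScreen beads (10 ug/ml) added, 10 min RT; tyrosine-FITC cleavage read as signal loss.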
Sfp PPTase inh: qHTS Assay for Inhibitors of Bacillus subtilis Sfp phosphopantetheinyl transferase (PPTase) | Potency, µM, actives largely listed as inhibitors | Biochemical Sfp PPTase activity, qHTS | hit rate 3.5% among 310,000 | 4'-phosphopantetheinyl transferase ffp (Bacillus subtilis), Q9F4F7;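 note: the enzyme is Sfp with the accession as filed and its product quenches rhodamine fluorescence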
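Step 1, compound plus 15 nM Sfp-PPTase, 15 min, room temperature. Step 2, add rhodamine-CoA (5 uM) and BHQ-2-YbbR (12.5 uM). Step 3, read 525/598 nm fluorescence at 0 and 30 min.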
Hits are given with their value; – = inactive; ? = inconclusive; · = not tested or not shown; ! = not confirmed by another sample; [ ] = another dose, or the depositor's remark. An excerpt weighted towards active compounds, which were near 12% of everything screened. Calls come from the whole dose curve; as a rule, active = well fitted curve in the direction sought with a large enough effect; inconclusive = small, poorly fitted or top-dose-only effect, or another doubt; inactive = no such curve, though single readings can be large; an effect the other way counts as inactive or inconclusive.

SMILES | G9a inh | BAZ2B block | HP1b binding inh | JMJD2A Tudor inh | TDP1 inh | Sfp PPTase inh
CCN1CCN(C(=O)Nc2cc(Cl)ccc2OC)CC1 | 50µM | – | – | – | – | –
COc1ccccc1Nc1n[nH]c(=S)s1 | 1.3µM | 20µM | 22µM | 4µM | – | 79µM
COC(=O)c1c(NC(=O)c2cccc([N+](=O)[O-])c2)sc(C(N)=O)c1C | · | – | – | – | – | 45µM
CC(=O)C1C=CC(C)(C(=O)O)C2C=C(C)C(=O)C(C)(O)C12 (configuration not stated) | · | · | – | – | · | ·
CCSC1=NC2(CCCCC2)Nc2sc3c(c21)CCCC3 | 4.5µM | ? | ? | 22µM | – | 40µM
Cc1ccc(C)c(NCC(=O)NNC(=S)Nc2ccccc2)c1 | 22.4µM | – | – | – | – | –
O=C(CN1C(=O)C2C3C=CC(C3)C2C1=O)OCC(=O)c1ccc([N+](=O)[O-])cc1 (configuration not stated) | 40µM | – | – | – | – | ?
COc1ccc(/C(C)=N/Nc2cccc(C(=O)O)c2)cc1OC | 1.41µM | ? | – | – | – | –
CCN(Cc1ccccc1)C(=O)Cn1c(=O)n(-c2ccc(Cl)cc2)c(=O)c2c(C)c(C(=O)N(C)C)sc21 | – | – | – | 13µM | – | ·
CC(=O)Nc1cccc(C(=O)NNC(=O)c2n[nH]c(=O)c3ccccc23)c1 | ? | – | – | ? | – | ·
NC(=O)[C@@H]1CCCNc2c(I)cc([N+](=O)[O-])cc2C(=O)N[C@@H](CO)C(=O)NCC(=O)N1 | 79µM | – | – | – | – | –
Cc1oc(-c2ccc(Cl)cc2)cc1C(=O)/C(C#N)=C/Nc1ccccc1 | 28.2µM | – | – | – | – | ?
O=C(NCC1CC1)c1ccc(Nc2nc3ccc(Br)cc3[nH]2)cc1 | ? | – | ? | 20µM | – | 32µM
CN(C)c1ccc(C(=S)N2CCCCCC2)cc1 | 8.9µM | ? | – | ? | – | 45µM
CCOC(=O)C(=O)NCC(c1cccs1)S(=O)(=O)c1ccc(F)cc1 (configuration not stated) | –[0.501 µM] | – | – | – | – | ·
Cc1cc(C)c2cc(C#N)c(N3CCCC3)nc2c1 | –[12.7 µM] | – | – | –[11.4 µM] | – | 44.7µM
CC(C)C1CC(CCNCc2ccc(N(C)C)cc2)(c2ccccc2)CCO1 (configuration not stated) | 35µM | 25µM | ? | 32µM | – | –
CCOC(=O)C(C)NC(=O)c1cn(-c2ccc(OC)cc2)c(=O)c2ccccc12 (configuration not stated) | – | – | – | – | · | –
CSc1nc2ccc(NC(=O)c3ccco3)cc2s1 | – | – | – | – | – | –
CCN(CC)S(=O)(=O)c1ccc(C(=O)Nc2nc3c(Cl)cc(Cl)cc3s2)cc1 | – | – | – | – | – | ·
COCCCN(Cc1ccco1)C(=O)c1cc2c(s1)-c1ccccc1OC2 | – | – | – | – | – | ·
CCN(CC)CCN1C(=O)C(=O)/C(=C(/O)c2ccc(F)cc2)C1c1cccnc1 (configuration not stated) | 25µM | – | – | – | – | –
CCC(CO)NCc1ccc(OC2CCCC2)cc1 (configuration not stated) | – | – | – | – | – | –
COc1ccc(NC(=O)Cn2cc(C(=O)c3ccccc3)c(=O)c3cc(OC)ccc32)c(OC)c1 | – | – | – | – | – | ·
O=C(Cc1csc(NC(=O)Nc2ccc(Cl)cc2)n1)NCc1cccnc1 | ? | ? | – | – | – | ·
CCCn1cnc2cc(NCc3ccc(Br)cc3)ccc21 | 45µM | 45µM | ? | 16µM | · | –
C[C@H]1/C=C\CC(=O)NCc2cccc(c2)CNC(=O)N[C@H]1c1ccccc1 | · | · | · | · | – | –
COc1ccc(-c2nc3cc(NC(=O)Cc4ccc(Cl)cc4)ccc3o2)cc1OC | ? | – | – | – | –[12.3 µM] | ·
